# Laboratory results reported in PubChem BioAssay (EPA / NIEHS).
# Values joined by “and” are separate entries in the source; they are usually repeats but may differ in a detail not shown here. Equal values may be shown once. Records with an inconclusive call do not appear. Active and inactive are the calls of the source. The calls were made as follows, unless noted: active = hit-call score of the fitted dose curve at least 0.9, where 1 is the maximum; inconclusive = response in the unintended direction; inactive = score below 0.9.
# Target: human CYP2C8, CYP2C8 (gene 1558) (UniProt P10632)
# Assay: NVS_ADME_hCYP2C8: NovaScreen (NVS) CYP450-related Enzyme Activity (ADME) Assay for human CYP2C8 (AID 2283104; active = hit-call score of the fitted dose curve at least 0.9, where 1 is the maximum; inactive = score below 0.9)
# Experimental: NVS_ADME_hCYP2C8 is a biochemical, single-readout assay that uses extracted gene-proteins in a cell-free assay. Measurements were taken 0.5 hour after chemical dosing in a 96-well plate.NVS_ADME_hCYP2C8 is one of one assay component(s) measured or calculated from the NVS_ADME_hCYP2C8 assay. It is designed to make measurements of enzyme activity, a form of enzyme reporter, as detected with fluorescence intensity signals by Fluorescence technology.Data from the assay component NVS_ADME_hCYP2C8 was analyzed into 1 assay endpoint. This assay endpoint, NVS_ADME_hCYP2C8, was analyzed in the positive analysis fitting direction relative to Acetonitrile as the negative control and baseline of activity. Using a type of enzyme reporter, loss-of-signal activity can be used to understand changes in the enzymatic activity as they relate to the gene CYP2C8. Furthermore, this assay endpoint can be referred to as a primary readout, because this assay has produced multiple assay endpoints where this one serves a enzymatic activity function. To generalize the intended target to other relatable targets, this assay endpoint is annotated to the cyp intended target family, where the subfamily is xenobiotic metabolism.
# Binding assays used specific radioligands (tritiated, iodinated) with non-radioactive competitive displacement ligands in agonist or antagonist protocols (as indicated) and various reference compounds and inhibitors to titrate specific binding to receptors and transporters. Most enzyme assays (CYPs, kinases, phosphatases, proteases, HDACs) used recombinant protein and specific substrates (fluorescence mostly, some colorimetric and radioactive) and inhibitors, followed by a biochemical separation of substrate and product. All assays for the biochemical HTS were initially run in duplicate at a single concentration (10 uM for CYP450 assays and 25 uM for all others). […]
# Chain of human CYP2C8, CYP2C8 (gene 1558) (P10632 whole entry, looked up): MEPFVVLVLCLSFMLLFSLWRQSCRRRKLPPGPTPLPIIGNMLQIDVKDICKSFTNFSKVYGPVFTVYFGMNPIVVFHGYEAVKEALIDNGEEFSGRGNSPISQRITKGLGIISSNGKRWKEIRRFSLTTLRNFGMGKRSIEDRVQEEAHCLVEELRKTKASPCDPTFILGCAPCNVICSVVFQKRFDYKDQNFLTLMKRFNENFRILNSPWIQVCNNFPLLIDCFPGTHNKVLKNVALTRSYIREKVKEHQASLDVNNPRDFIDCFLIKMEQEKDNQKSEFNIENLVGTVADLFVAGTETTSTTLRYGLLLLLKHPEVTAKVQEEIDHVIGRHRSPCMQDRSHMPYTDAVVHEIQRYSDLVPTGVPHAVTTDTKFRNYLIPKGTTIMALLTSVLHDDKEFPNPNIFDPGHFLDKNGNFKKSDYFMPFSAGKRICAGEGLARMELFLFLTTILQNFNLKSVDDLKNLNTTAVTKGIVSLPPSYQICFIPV
row,SMILES,AC50
1,Oc1ccc(C(c2ccc(O)cc2)C(Cl)(Cl)Cl)cc1,1.06 µM (active)
2,N#CSCSc1nc2ccccc2s1,4.46 µM (active)
3,C=CCOC(Cn1ccnc1)c1ccc(Cl)cc1Cl (stereo unspecified),6.22 µM (active)

# Target: human CYP4F12, CYP4F12 (gene 66002) (UniProt Q9HCS2)
# Assay: NVS_ADME_hCYP4F12: NovaScreen (NVS) CYP450-related Enzyme Activity (ADME) Assay for human CYP4F12 (AID 2283111)
# Outline: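 Cell-free fluorescence assay of recombinant human CYP4F12 activity on a specific substrate, read 0.5 h after dosing. Primary screen in duplicate at 10 uM, then concentration series for actives; loss of signal fitted against acetonitrile negative control.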
# Chain of human CYP4F12, CYP4F12 (gene 66002) (Q9HCS2 whole entry, looked up): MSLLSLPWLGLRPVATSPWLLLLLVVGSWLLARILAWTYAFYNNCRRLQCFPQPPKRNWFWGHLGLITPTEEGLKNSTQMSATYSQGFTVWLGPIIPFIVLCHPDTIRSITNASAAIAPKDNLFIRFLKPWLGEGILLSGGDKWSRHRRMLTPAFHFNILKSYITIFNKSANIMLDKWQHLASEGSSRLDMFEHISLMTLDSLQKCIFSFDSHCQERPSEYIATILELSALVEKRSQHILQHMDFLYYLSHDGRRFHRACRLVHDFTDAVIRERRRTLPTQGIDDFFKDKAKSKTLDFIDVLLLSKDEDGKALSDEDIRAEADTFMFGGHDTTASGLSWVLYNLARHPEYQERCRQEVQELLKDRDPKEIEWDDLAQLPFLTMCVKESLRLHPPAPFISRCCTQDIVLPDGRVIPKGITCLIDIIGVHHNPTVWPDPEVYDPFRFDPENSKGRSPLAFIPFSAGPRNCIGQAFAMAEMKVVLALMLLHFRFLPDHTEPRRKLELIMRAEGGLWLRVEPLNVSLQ
SMILES,AC50,outcome
CC(C)NCC(O)c1ccc(O)c(O)c1 (stereo unspecified),2.13 µM (active),–
O=C1NC(=O)C(c2ccccc2)(c2ccccc2)N1,–,inactive
CC(C)(c1ccc(O)cc1)c1ccc(O)cc1,4.07 µM (active),–
CC1=CC(=O)/C(=C(/C)O)C(=O)O1,1.52 µM (active),–
CC(=O)[C@H]1CC[C@H]2[C@@H]3CCC4=CC(=O)CC[C@]4(C)[C@H]3CC[C@]12C,–,inactive
CNC(=O)[C@H]1O[C@@H](n2cnc3c(NCc4cc(Cl)ccc4OCc4cc(C)no4)ncnc32)[C@H](O)[C@@H]1N,–,inactive
O=C=NCCCCCCN=C=O,0.884 µM (active),–
Nc1nc(Cl)nc2c1ncn2[C@H]1C[C@H](O)[C@@H](CO)O1,–,inactive
S=C(S)NCCNC(=S)S.[Mn+2].[S-]C([S-])=NCCN=C([S-])[S-].[Zn+2],–,inactive
CCCCCCCC(=O)O,4.61 µM (active),–
Oc1ccc(C(c2ccc(O)cc2)C(Cl)(Cl)Cl)cc1,0.615 µM (active),–
CCN(CC)CCNc1ccc(CNC=O)c2sc3ccc(OC)cc3c(=O)c12,1.41 µM (active),–
C[C@]12CC[C@@H]3c4ccc(O)cc4CC[C@H]3[C@@H]1CC[C@@H]2O,–,inactive

# Test system: rat CYP2B1, gene 24300
# Assay: NVS_ADME_rCYP2B1: NovaScreen (NVS) CYP450-related Enzyme Activity (ADME) Assay for rat CYP2B1 (AID 2283117)
# Outline: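 Recombinant rat CYP2B1 with fluorogenic substrate, read at 0.75 h. Primary screen in duplicate at 10 uM; compounds meeting threshold (e.g., 30% inhibition) re-run in concentration-response up to 20 uM. Fitted against acetonitrile control.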
SMILES,outcome,AC50
CC(=O)[C@H]1CC[C@H]2[C@@H]3CCC4=CC(=O)CC[C@]4(C)[C@H]3CC[C@]12C,inactive,–
Oc1ccc(C(c2ccc(O)cc2)C(Cl)(Cl)Cl)cc1,–,9.18 µM (active)
N#CSCSc1nc2ccccc2s1,–,3.96 µM (active)
C=CCOC(Cn1ccnc1)c1ccc(Cl)cc1Cl (stereo unspecified),–,0.0108 µM (active)
C[C@]12CC[C@@H]3c4ccc(O)cc4CC[C@H]3[C@@H]1CC[C@@H]2O,–,14.1 µM (active)

# Target: rat CYP2C12, Cyp2c12 (gene 25011) (UniProt P11510)
# Assay: NVS_ADME_rCYP2C12: NovaScreen (NVS) CYP450-related Enzyme Activity (ADME) Assay for rat CYP2C12 (AID 2283119)
# Outline: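 Cell-free recombinant rat CYP2C12 activity read by fluorescence 0.5 h after dosing; loss of signal versus acetonitrile control. Primary screen in duplicate at 10 uM; actives then run in concentration-response format.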
# Chain of rat CYP2C12, Cyp2c12 (gene 25011) (P11510 whole entry, looked up): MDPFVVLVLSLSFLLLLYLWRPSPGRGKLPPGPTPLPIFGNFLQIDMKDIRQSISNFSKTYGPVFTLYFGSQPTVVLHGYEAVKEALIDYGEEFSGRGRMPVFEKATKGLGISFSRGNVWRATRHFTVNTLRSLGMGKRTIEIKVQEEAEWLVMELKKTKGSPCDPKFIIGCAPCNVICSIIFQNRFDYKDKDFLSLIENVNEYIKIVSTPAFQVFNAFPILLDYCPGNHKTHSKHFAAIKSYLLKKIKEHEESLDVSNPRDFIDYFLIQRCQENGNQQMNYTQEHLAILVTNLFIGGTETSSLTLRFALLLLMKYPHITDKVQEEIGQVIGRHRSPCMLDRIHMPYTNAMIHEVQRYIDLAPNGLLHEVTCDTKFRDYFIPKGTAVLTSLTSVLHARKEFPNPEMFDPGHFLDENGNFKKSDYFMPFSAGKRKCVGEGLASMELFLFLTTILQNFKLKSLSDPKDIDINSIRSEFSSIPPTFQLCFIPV
SMILES,AC50,outcome
CC(C)(c1ccc(O)cc1)c1ccc(O)cc1,7.75 µM (active) and 4.05 µM (active) and 10 µM (active),–
Oc1ccc(C(c2ccc(O)cc2)C(Cl)(Cl)Cl)cc1,–,inactive
N#CSCSc1nc2ccccc2s1,5.12 µM (active),–
C=CCOC(Cn1ccnc1)c1ccc(Cl)cc1Cl (stereo unspecified),2.13 µM (active),–
C[C@]12CC[C@@H]3c4ccc(O)cc4CC[C@H]3[C@@H]1CC[C@@H]2O,–,inactive
